Measurements from PubChem BioAssay (NCATS).
Records with an inconclusive call do not appear. The source made the active and inactive calls. Calls come from the whole dose curve; as a rule, active = well fitted curve in the direction sought with a large enough effect; inconclusive = small, poorly fitted or top-dose-only effect, or another doubt; inactive = no such curve, though single readings can be large; an effect the other way counts as inactive or inconclusive.

Columns and labels:
[1] = target: Cellular tumor antigen p53 (Homo sapiens) (UniProt P04637); assay: Primary qHTS for small molecule compounds that upregulate eGFP-tagged delta133p53alpha (in N-terminal) cells. (AID 2060322); details: NCI-H358 eGFP-delta133p53alpha fluorescence, 24 h; activation: hits give high values;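 note: series mostly up to about 56 µM; 0% = DMSO vehicle and 100% = reference activator; nearly all actives have a fitted effect of over 75% in size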
Method in brief: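 NCI-H358 cells pre-induced 24 h with 10 ng/ml doxycycline to express N-terminal eGFP-delta133p53alpha, then dosed 24 h at 37C without doxycycline; fixed, Hoechst-stained, GFP intensity by laser scanning cytometry, normalized to DMSO (0%) and 57.5 uM 5-azacytidine (100%).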

[2] = target: Aldehyde dehydrogenase, mitochondrial (Homo sapiens) (UniProt P05091); assay: qHTS for Inhibitors of the Aldehyde Dehydrogenase Family (ALDH2) Primary screen (AID 2061308);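 note: plate controls were vehicle for no effect and reference inhibitor for full effect; nearly all actives have a fitted effect of over 55% in size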
[3] = target: Retinaldehyde dehydrogenase 3 (Homo sapiens) (UniProt P47895); assay: qHTS for Inhibitors of the Aldehyde Dehydrogenase Family (ALDH1A3) Primary screen (AID 2061315);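 note: plate controls were DMSO vehicle for no effect and reference inhibitor for full effect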

Sequence of Cellular tumor antigen p53 (Homo sapiens) (P04637 whole entry, looked up): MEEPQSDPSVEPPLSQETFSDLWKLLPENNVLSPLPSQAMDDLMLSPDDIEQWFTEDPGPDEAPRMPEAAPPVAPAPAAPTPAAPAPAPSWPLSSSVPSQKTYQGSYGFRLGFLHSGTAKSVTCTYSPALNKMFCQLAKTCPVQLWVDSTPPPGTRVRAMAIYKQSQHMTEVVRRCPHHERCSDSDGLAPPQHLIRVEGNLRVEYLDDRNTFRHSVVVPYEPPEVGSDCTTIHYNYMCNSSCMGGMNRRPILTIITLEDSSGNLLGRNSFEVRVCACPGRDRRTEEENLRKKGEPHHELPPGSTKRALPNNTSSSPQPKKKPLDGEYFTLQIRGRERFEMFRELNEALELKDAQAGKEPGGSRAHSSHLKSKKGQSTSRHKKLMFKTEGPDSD

O=C(O)CC(CCc1ccccc1)OC1OC(CO)C(O)C(O)C1O (configuration not stated)
inactive: activation [1] 3.57% | Potency [2] | Potency [3]

COc1ccc2nc(S(=O)(=O)Cc3ncc(C)c(OC)c3C)[nH]c2c1
inactive: activation [1] 6.33% | Potency [2] | Potency [3]

C=C1C(O)CC2C(C(=O)O)=COC(O[C@@H]3O[C@H](COC(=O)/C=C/c4ccc(O)cc4)[C@@H](O)[C@H](O)[C@H]3O)C12 (some centres not stated)
inactive: activation [1] -6.87% | Potency [2] | Potency [3]

CC1=C2CC3OC3(C)CCC3OC3(C)CC2OC1=O (configuration not stated)
inactive: activation [1] 9.82% | Potency [2] | Potency [3]

C/C=C/C=C/C(=O)N1CC[C@]23c4ccccc4N[C@H]4N(C)c5cccc6c5[C@@]42CCN([C@H]6C2OC2(C)C)[C@H]13 (some centres not stated)
inactive: activation [1] 15.3% | Potency [2] | Potency [3]

CC1(C)CC[C@]2(C(=O)O)CC[C@]3(C)C(=CCC4[C@@]5(C)CC[C@H](O[C@@H]6O[C@H](C(=O)O)[C@@H](O[C@@H]7OC[C@@H](O)[C@H](O)[C@H]7O)[C@H](O)[C@H]6O)C(C)(C)C5CC[C@]43C)C2C1O (some centres not stated)
inactive: activation [1] -1.79% | Potency [2] | Potency [3]

C=C(C)C1CCC2(C(=O)O)CCC3(C)C(CCC4C5(C)C(C=O)C(O)C(C)(C)C5CCC43C)C12 (configuration not stated)
inactive: activation [1] -19.8% | Potency [2] | Potency [3]

O=C(O[C@H]1[C@@H]2C[C@@H]3OC[C@@](O)([C@H]2[C@H](O[C@@H]2O[C@H](CO)[C@@H](O)[C@H](O)[C@H]2O)O3)[C@@H]1O)c1ccccc1
inactive: activation [1] 5.36% | Potency [2] | Potency [3]

C=CC1(C)C=C2C(O)CC3C(C)(C(=O)O)CCCC3(C)C2CC1 (configuration not stated)
inactive: activation [1] 8.04% | Potency [2] | Potency [3]

COC(=O)C1(C)CCC2(C(=O)O)CCC3(C)C(=CCC4C5(C)CC(O)C(OC6OCC(O)C(O)C6O)C(C)(CO)C5CCC43C)C2C1 (configuration not stated)
inactive: activation [1] -6.11% | Potency [2] | Potency [3]

Cn1cc(-c2ccc3nnc(Sc4ccc5nn(C)cc5c4)n3n2)cn1
inactive: activation [1] -4.46% | Potency [2] | Potency [3]

Fc1ccccc1CNCc1ccc(-c2ccnc3[nH]ccc23)cc1
inactive: activation [1] 7.14% | Potency [2] | Potency [3]

Cc1ccc(C(=O)N2CCN(c3ccc([N+](=O)[O-])cc3)CC2)cc1Cl
inactive: activation [1] 1.91% | Potency [2] | Potency [3]

Cn1ccc(NC(=O)c2cc(Oc3ccc(C(=O)N4CCC4)c(F)c3)c3c(c2)OC(C)(C)C3)n1
inactive: activation [1] -12.3% | Potency [2] | Potency [3]

O=C(Nc1nnc(-c2ccc3c(c2)OCCO3)o1)C1CCCCC1
inactive: activation [1] -8.33% | Potency [2] | Potency [3]

COC(=O)C1=CO[C@@H](O[C@@H]2O[C@H](CO)[C@@H](O)[C@H](O)[C@H]2O)[C@@H]2[C@@](C)(O)[C@@H](O)C[C@]12O
inactive: activation [1] -2.29% | Potency [2] | Potency [3]

C=C1CCC2C(C)(C(=O)O)CCCC2(C)C1CC/C(=C\CO)CO (configuration not stated)
inactive: activation [1] 3.57% | Potency [2] | Potency [3]

CC1(C)CC2C3=CCC4[C@@]5(C)CC[C@H](OC6OCC(O)C(OC7OC(CO)C(O)C(O)C7O)C6O)C(C)(C)C5CC[C@@]4(C)[C@]3(C)C[C@H](O)[C@@]2(CO)[C@H](OC(=O)c2ccccc2)C1 (some centres not stated)
inactive: activation [1] 19.8% | Potency [2] | Potency [3]

COC(=O)C[C@@H]1C(C(=O)O)=CO[C@@H](O[C@@H]2O[C@H](CO)[C@@H](O)[C@H](O)[C@H]2O)/C1=C\COC(=O)/C=C/c1ccc(O)c(OC)c1
inactive: activation [1] 6.87% | Potency [2] | Potency [3]

C=C[C@@](C)(O)CC/C=C(\C)C(=O)O[C@@H]1[C@@H]2O[C@]2(C)[C@H]2[C@H](O[C@@H]3O[C@H](CO)[C@@H](O)[C@H](O)[C@H]3O)OC=C[C@@]12O
inactive: activation [1] -3.57% | Potency [2] | Potency [3]

COC(=O)C1C(c2ccc(O)cc2)C(C(=O)O)C1c1ccc(O)cc1 (configuration not stated)
inactive: activation [1] -18.3% | Potency [2] | Potency [3]

CC(C)=C1CC2[C@](C)(CC[C@@H](OC(=O)C3(C)OC3C)[C@@]2(C)O)CC1=O (some centres not stated)
inactive: activation [1] -20.6% | Potency [2] | Potency [3]

CC(CCC1(O)OC2CC3C4CC=C5CC(O[C@@H]6O[C@H](CO)[C@@H](O[C@@H]7O[C@@H](C)[C@H](O)[C@@H](O)[C@H]7O)[C@H](O)[C@H]6O[C@@H]6O[C@@H](C)[C@H](O)[C@@H](O)[C@H]6O)CCC5(C)C4CCC3(C)C2C1C)CO[C@@H]1O[C@H](CO)[C@@H](O)[C@H](O)[C@H]1O (some centres not stated)
inactive: activation [1] 8.04% | Potency [2] | Potency [3]

O=C(NCCCc1ccccc1)c1cccc(-c2cc(O)c3ncccc3c2)c1
inactive: activation [1] 7.67% | Potency [2] | Potency [3]
